HPGD inh: HPGD (human) dehydrogenase inhibition. hit rate 4.3% among 150,000. P15428. purified HPGD, NADH fluorescence kinetic, PGE2 substrate. Potency, µM, inactives show top-dose activity change, negative = inhibition, most hits filed as inhibitors. AID 894; active = well fitted inhibition curve with a large enough effect, not every such curve was filed as active; inconclusive = small, poorly fitted or top-dose-only effect, or another doubt; inactive = no such curve, though single readings can be large or run the other way; also: potency is read from the fitted curve at half-maximal effect
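20 nM HPGD preincubated 15 min at room temperature with compound in 50 mM Tris-HCl pH 8, 0.01% Tween 20. Started with 1 mM NAD+ and 30 uM prostaglandin E2; NADH fluorescence (360/450 nm) read 5 times over 30-s intervals, last minus first.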
PNC assembly inh: blocks assembly of the perinucleolar compartment; PC3M PTB-GFP, PNC prevalence imaging, 16 h; hits give low values; activity change (PNC), negative = inhibition, % at 10 µM; hit rate 3.1% among 140,000; AID 2417;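 active = readout at or below -70, meaning at least 70% loss of cells showing the perinucleolar compartment, a nuclear body marking cancer cells; inconclusive = readout between -30 and a set limit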;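 also: plate controls were DMSO wells for no effect and camptothecin positive control wells for full effect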
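Compounds are pinned in duplicate onto adhered PC3M cells stably expressing GFP-tagged PTB and incubated 16 h at 37 C. Cells are then fixed, nuclei stained with Hoechst, and PNC-positive cells counted.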
NPSR antagonist: blocks cAMP signaling of the human neuropeptide S receptor | Q6W5P4 | CHO-NPSR cells, cAMP TR-FRET, antagonist mode | Potency, µM (top dose mostly 38.3 µM), for inactives: at the highest dose activity change, negative = inhibition, actives largely listed as inhibitors | hit rate 1% among 220,000 | AID 1461; also: potency is read from the fitted curve at half-maximal effect; nearly all actives have a fitted effect of over 50% in size
IMPase Li cell: membrane-permeable IMPase blocker, potentiated with lithium | Potency, µM (series often up to 59.4 µM), without a hit: at the highest dose activity, negative = IMPase inhibition, actives largely listed as inhibitors | CHO-M1 cells, IP1 TR-FRET (IP-One), carbachol + lithium | AID 1457 | hit rate 0.35% among 210,000;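 also: IP1 builds up when IMPase is blocked and the TR-FRET signal falls; potency is read from the fitted curve at half-maximal effect; plate controls were basal vehicle for no effect and high inhibitor control for full effect; nearly all actives have a fitted effect of over 50% in size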
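Steps: plate 2000 CHO-M1 cells per well and culture 16–30 h; add compound and lithium; incubate 30 min, 37C; add d2-IP1 tracer and Eu cryptate anti-IP1 antibody in lysis buffer; read after 10 min at room temperature.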
ALDH1A1 block: ALDH1A1 (human) enzyme inhibition | Purified ALDH1A1, NADH fluorescence, propionaldehyde substrate | hit rate 7.3% among 220,000 | Potency, µM (highest dose often 75.3 µM), inactives show top-dose activity, negative = inhibition, actives largely listed as inhibitors | AID 1030 | P00352; active = well fitted inhibition curve with a large enough effect, not every such curve was filed as active; inconclusive = small, poorly fitted or top-dose-only effect, or another doubt; inactive = no such curve, though single readings can be large or run the other way;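 also: potency is read from the fitted curve at half-maximal effect; plate controls were no enzyme wells and a reference inhibitor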
Target sequence (P00352 whole entry, looked up): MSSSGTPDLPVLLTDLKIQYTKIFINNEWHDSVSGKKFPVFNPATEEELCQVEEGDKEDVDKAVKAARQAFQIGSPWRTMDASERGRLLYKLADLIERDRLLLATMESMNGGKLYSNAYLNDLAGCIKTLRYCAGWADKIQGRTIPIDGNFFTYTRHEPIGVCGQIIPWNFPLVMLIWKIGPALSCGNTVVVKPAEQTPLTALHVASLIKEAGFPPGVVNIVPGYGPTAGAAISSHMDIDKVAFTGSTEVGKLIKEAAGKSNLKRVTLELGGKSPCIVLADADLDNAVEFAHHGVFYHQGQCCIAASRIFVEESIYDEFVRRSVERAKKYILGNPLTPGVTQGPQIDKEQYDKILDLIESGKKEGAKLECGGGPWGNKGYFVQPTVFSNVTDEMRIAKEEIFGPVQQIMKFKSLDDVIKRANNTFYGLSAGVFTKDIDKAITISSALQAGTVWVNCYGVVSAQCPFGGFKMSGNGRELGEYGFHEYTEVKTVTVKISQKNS
IMPase cell inh: cell-permeable inhibitors of inositol monophosphatase (IMPase). inhibition (IP1 accumulation), % at 46.1 µM. CHO-M1 cells, IP1 accumulation, HTRF TR-FRET ratio. 120,000 tested, under 10 active. P97697; active = well fitted curve in the direction sought with a large enough effect in the signal ratio, not every such curve was filed as active; inconclusive = small, poorly fitted or top-dose-only effect, or a change in a side signal; inactive = no such curve, though single readings can be large or run the other way; the % refers to the signal ratio;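 also: cells stimulated with carbachol in lithium chloride buffer; plate controls were DMSO basal wells for no effect and reference inhibitor wells for full effect; higher means more IMPase inhibition seen as more IP1 and lower FRET ratio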
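CHO-M1, 2000 cells/well, cultured 16–30 h; cpd up to 46 uM; carbachol (50 uM solution, stimulation buffer w/ 50 mM LiCl, pH 7.4), 30 min 37C; IP-One TR-FRET, 10 min RT; Ex 320/Em 665, 620; Hill-fit AC50.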
An asterisk follows results filed as active; ? = inconclusive; . = no result given; [ ] = another dose, or the depositor's remark. Compounds with a hit are over-represented: about 11% of the library has one in this group of screens. Unless noted, calls follow the shape of the dose curve; as a rule, active = well fitted curve in the direction sought with a large enough effect; inconclusive = small, poorly fitted or top-dose-only effect, or another doubt; inactive = no such curve, though single readings can be large; an effect the other way counts as inactive or inconclusive. Unless noted, % is scaled to controls: 0 for no effect and ±100 for the full control effect.

SMILES | HPGD inh | PNC assembly inh | NPSR antagonist | IMPase Li cell | ALDH1A1 block | IMPase cell inh
CC(C)N(C1=CC(=O)OC12CCCCC2)C(C)C | . | . | 16.6% | . | . | .
CN1CCN(c2ccccc2NC(=O)c2ccc(Br)o2)CC1 | -2.0% | ? | 1.4%[46.1 µM] | 30.0%[38.3 µM] | -1.2% | -9.1
O=C(NC1CC1)c1ccc(CSCc2cccc(F)c2)o1 | -12.5% | -105.7* | 1.7%[46.1 µM] | 0.5%[38.3 µM] | ? | -6.2
CCOC(=O)c1cccc(-n2c(C)cc(C=O)c2C)c1 | -0.7% | ? | 4.0% | 3.7% | 11.2µM* | .
CCOC(=O)N1CCC(N2C(=O)c3ccccc3C2Nc2ccc(C)cc2)CC1 (stereo not given) | -5.4% | 42.7 | -15.3%[46.1 µM] | 7.6%[38.3 µM] | 31.6µM* | 7.4
O=[N+]([O-])c1ccc(N=NN(CCO)CCO)cc1 | -19.9% | -11.0 | 11.4% | -1.7% | ? | .
Cc1nn(C)c(Oc2ccccc2)c1CCNS(=O)(=O)c1ccc(Cl)cc1 | -1.7% | 22.1 | 0.5%[46.1 µM] | 11.6% | ? | 22.0
CC(=O)Oc1ccc(N2C(=O)C3C(C2=O)C2C=CC3C23CC3)cc1[N+](=O)[O-] (stereo not given) | . | . | -4.3% | 8.5% | 7.94µM* | .
COc1cc(CC(=O)OCC(=O)Nc2ccc(S(=O)(=O)N3CCCC3)cc2)cc(OC)c1OC | -2.9% | -24.0 | 5.0%[7.67 µM] | 1.0%[38.3 µM] | 20µM* | 4.1
COc1cc(C2NC(=O)C(C#N)=C(S)N2c2ccc(C)cc2)ccc1OC(C)C (stereo not given) | 25.1µM* | ? | ? | 51.0%[38.3 µM] | -102.2% | 5.9
Cc1ccc(C2CC2c2n[nH]c(=S)n2-c2ccc(C)cc2)cc1 (stereo not given) | ? | -27.3 | -19.1%[46.1 µM] | 14.9%[38.3 µM] | ? | 4.1
CCn1c(COc2ccc(Cl)cc2)nnc1SC1CCc2ccccc2C1=O (stereo not given) | -6.8% | ? | -1.3% | 6.7% | ? | .
CC(=O)C(Sc1nccc(-c2cccs2)n1)C(C)=O | . | . | -20.6% | -6.6% | 2.6% | .
O=C(/C(=N\Nc1ccc(Br)cc1)Sc1nnnn1-c1ccccc1)c1ccccc1 | -8.9% | 78.8 | -19.7% | 0.6% | 1.58µM* | .
Cn1c(SCC(=O)NNC(=O)Cc2ccccc2)nnc1-c1ccc(Cl)cc1 | -10.3% | -1.3 | 18.2%[46.1 µM] | 0.9% | 1.9% | -16.0
COc1ccc(C(=O)CC(=O)C(=O)NCCc2cccc(C)c2)cc1 | -23.8% | 33.6 | -4.7% | 2.5% | 2.24µM* | .
Cc1occc1C(=O)N/N=C/c1ccccc1[N+](=O)[O-] | . | . | 0.6% | . | . | .
CC(=O)OCC(=O)c1c[nH]c2ccccc12 | . | . | -28.9% | 0.1% | -8.0% | .
Cc1ccc2c(c1)c1ccc3c(c1n2C)C(=O)C=CC3=O | . | . | 7.94µM* | . | . | .
CN(C)S(=O)(=O)c1ccc(C(=O)N2CCC(c3nc4ccccc4o3)CC2)cc1 | -6.3% | 32.7 | ? | 36.5%[38.3 µM] | 28.2µM* | 2.4
CCC(C)[C@H](N)c1cn([C@@H](Cc2cc3ccccc3[nH]2)C(=O)N2CCNCC2)nn1 (stereo not given in full) | . | . | -27.0% | -1.9% | 0.5% | .
COc1cccc(CNC(=O)C(=O)NCCc2ccc(OC)c(OC)c2)c1 | -12.5% | -1.0 | 3.4% | 8.6% | ? | .
Cn1cc(Br)c(C(=O)NC2C3CC4CC(C3)CC2C4)n1 (stereo not given) | 15.8µM* | 273.0 | -24.5%[46.1 µM] | -1.1% | -1.5% | -0.2
O=C(c1cccc(Br)c1)N1CCN(C(=O)N2CCOCC2)CC1 | -1.6% | -3.5 | -5.2%[46.1 µM] | -4.1% | -4.4% | ?
CC1CCN(c2c(NCc3ccc(C(=O)N4CCc5ccccc54)cc3)c(=O)c2=O)CC1 | 17.8µM* | ? | -17.7%[46.1 µM] | 5.7%[38.3 µM] | ? | -1.2
COc1cc(/C=N/NC(=O)c2ccc(CSc3nc4ccccc4[nH]3)cc2)cc(OC)c1OC | ? | -85.4* | -4.5% | 3.9% | ? | .
